Assay results published in the supplement of paper PMC6555819.

Tests used:
Assay in all cases: PBM binding z-score (relative to random genomic background probes); higher = stronger binding; sequences stand for … in GC…GCGATTGACAGCGTAGAATGAAGG
[1] = system: PPARg:RXRa DBDmut IVT, anti-RXR (DBD mutation: RXRa K156A/R161A, NR concentration 270 nM, RXRa partner concentration 90 nM)
Outline: (§1)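 For binding z-scores, the reference was random background probes on custom Agilent 4×180K protein-binding microarrays. These arrays were incubated 1 h with ligand-free nuclear receptor dimers in PBS pH 7.4, 2% milk, 0.02% Triton X-100, 1 mM DTT, 0.2 mg/mL BSA and 0.4 mg/ml salmon testes DNA. Fluorescence was scanned after antibody detection of each partner (one per run) and regression-normalized.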

[2] = system: PPARg:RXRa IVT, anti-PPARg (NR concentration 270 nM, RXRa partner concentration 90 nM)
Outline: as §1

[3] = system: PPARg DBDmut:RXRa IVT, anti-PPARg (DBD mutation: PPARg1 K132A/R137A, NR concentration 270 nM, RXRa partner concentration 90 nM)
Outline: as §1

[4] = system: PPARg DBDmut IVT, anti-PPARg (DBD mutation: PPARg1 K132A/R137A, NR concentration 270 nM)
Outline: as §1

[5] = system: PPARg homodimer (NR concentration 180 nM)
Outline: as §1

[6] = system: PXR:RXRa (NR concentration 270 nM, RXRa partner concentration 90 nM)
Outline: as §1

[7] = system: PXR homodimer (NR concentration 270 nM)
Outline: as §1

[8] = system: RARa:RXR (NR concentration 270 nM, RXRa partner concentration 90 nM)
Outline: as §1

[9] = system: RARa homodimer (NR concentration 270 nM)
Outline: as §1

[10] = system: RARb:RXRa (NR concentration 270 nM, RXRa partner concentration 90 nM)
Outline: as §1

[11] = system: RARb homodimer (NR concentration 270 nM)
Outline: as §1

[12] = system: RARg:RXRa (NR concentration 270 nM, RXRa partner concentration 90 nM)
Outline: as §1

[13] = system: RARg homodimer (NR concentration 270 nM)
Outline: as §1

[14] = system: RXRa DBDmut IVT, anti-RXR (DBD mutation: RXRa K156A/R161A, NR concentration 90 nM)
Outline: as §1

[15] = system: RXRa homodimer (NR concentration 180 nM)
Outline: as §1

[16] = system: THRa:RXRa (NR concentration 90 nM, RXRa partner concentration 90 nM)
Outline: as §1

[17] = system: THRa homodimer (NR concentration 90 nM)
Outline: as §1

[18] = system: VDR homodimer (NR concentration 270 nM)
Outline: as §1

Sequence	PBM binding z-score [1]	PBM binding z-score [2]	PBM binding z-score [3]	PBM binding z-score [4]	PBM binding z-score [5]	PBM binding z-score [6]	PBM binding z-score [7]	PBM binding z-score [8]	PBM binding z-score [9]	PBM binding z-score [10]	PBM binding z-score [11]	PBM binding z-score [12]	PBM binding z-score [13]	PBM binding z-score [14]	PBM binding z-score [15]	PBM binding z-score [16]	PBM binding z-score [17]	PBM binding z-score [18]
TGAATTAGGTTAAAGATCAGGGAACGTGGCGTCG	6.08	5.63	0.86	1.43	1.58	0.403	0.276	1.12	1.04	1.19	-0.0287	0.954	0.891	-0.199	1.58	0.806	0.0277	0.326
CCTATTCGTTGACCATAAGGGCAACCGAAGCTCG	0.434	0.637	0.0621	0.266	1.7	0.841	0.82	1.41	1.43	1.82	2.14	1.16	1.04	0.173	0.704	1.85	1.57	0.974
GCTATTAGTTAAAAGGGCAACCGAATGATTCTCG	0.433	0.998	0.676	-0.168	1.15	0.537	0.39	0.874	1.2	1.97	2.21	1.08	1.32	0.572	0.904	0.641	-0.221	0.339
CCTAGTTGGTAAAGGTCACACACGCTATAGGTAC	1.96	4.31	1.8	2.57	5.56	5.79	2.18	6.31	3.99	5.22	5.1	6.22	6.12	2.1	6.73	4.12	2.03	3.54
CCTACTGGGCCACGAAAGGTCGTTGATTCAGTGA	5.8	5.18	-0.547	-0.744	1.16	2.77	0.256	2.19	-0.764	1.84	2.27	1.65	1.29	-0.0734	2.09	2.26	-0.153	0.759
TTACCAAGGTGAAGGTCGTTAATCCCTCTGTAGA	1.67	3.05	-0.743	-0.257	0.621	1.28	0.0227	1.65	-0.0474	1.98	1.62	1.07	0.814	-0.0664	1.54	2.22	0.878	0.939
ATCGAAAGGTCGTGAGGTGAGTAAACAGAAAGGC	0.111	2.34	1.06	0.746	1.39	2.84	0.0266	4.08	0.931	3.94	2.71	4.68	4.11	1.25	4.91	3.31	1.1	0.838
AGCATGAGGTTATTAAGATCAGGGAATTGCGGTC	0.439	0.818	0.518	-0.586	0.577	1.29	0.786	1.44	0.368	1.45	0.785	1.38	1.03	1.99	1.77	2.19	0.867	1.59
CGTCCACGGTCAATGCTAGGTCAGTGAAAGCATT	0.573	1.02	-0.899	-1.45	0.415	0.201	-0.388	1.17	-0.504	3.16	3.02	3.59	3.1	0.356	0.354	2.12	0.347	-0.19
CGTCAAAGTTCAAGGGAACGTAACAGAAAGCAGC	0.445	1.36	0.481	1.2	2.69	3.89	2.32	3.09	1.28	5.11	3.52	4.97	5.93	4.46	4.17	1.72	-0.254	2.72
TCAGACAGGTTAAGGTAACTCAGGTACGCAGTCG	2.56	0.69	0.624	0.18	1.1	1.1	0.461	1.54	0.655	1.51	1.33	1.22	1.08	1.43	1.57	3.11	2.5	0.557
CCGACTGGGGCAAAGTTTACCATACTCAGTACGA	4.45	4.71	-0.8	-0.571	0.875	0.182	0.0528	0.465	-0.24	1.41	0.876	1.01	1.06	1.29	0.757	0.304	-0.108	0.435
GCGACTGGGGCAAACCAGGTTACCATAAGGTTGG	4.47	3.82	-1.05	-0.639	-0.0869	0.736	-0.522	0.63	-0.483	0.961	1.29	0.596	0.516	-0.486	0.616	3.93	0.684	-0.202
AGAATGAGGCTAAGATCAGGGAAACAGAATACAT	0.345	0.552	0.582	0.0133	0.00249	-0.259	0.0356	-0.0952	0.229	0.158	0.17	0.222	0.265	-0.309	-0.046	0.533	0.04	-0.208
TCTTGTGGATCAACAGGAGGTTAAGAAAGATCGA	1.35	0.812	0.186	1.07	0.476	0.621	-0.304	0.932	-0.244	0.59	0.619	1.18	0.266	0.248	0.985	1.01	-0.626	0.119
CGTCCAAAGTCATAGGAGGTCAGTGAAGACAGAT	0.497	1.53	0.0341	0.213	1.59	3.35	1.12	2.86	1.34	2.7	3.55	2.71	2.75	0.438	1.96	4.28	0.808	1.55
